# Laboratory results as given in PubChem BioAssay (NCI).
# About 83,000 compounds went through this panel and 20% of them were active in at least one assay; those are over-represented in the sample as a whole.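 The test compound was applied at a single concentration to cells in 96-well plates for 48 hours, and percent growth was recorded.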 Unmarked numbers belong to inactive results. Active and inactive are the calls of the source. Rule for the calls: active = growth percent below 10; inactive = the rest.
# How the values were obtained:
# Experiment in all cases: NCI-60 one-dose screen, 48 h (100 = growth as untreated, 0 = no growth, -100 = all killed)
# Conditions in all cases: 10 µM unless noted
# [1] = tested on: HCT-15 colon
# [2] = tested on: HT29 colon
# [3] = tested on: SNB-75 CNS
# [4] = tested on: SNB-19 CNS
# [5] = tested on: U251 CNS
# [6] = tested on: PC-3 prostate
# [7] = tested on: SK-MEL-5 melanoma
# [8] = tested on: UACC-62 melanoma
# [9] = tested on: LOX IMVI melanoma
# [10] = tested on: SK-MEL-28 melanoma
Compound,growth [1],growth [2],growth [3],growth [4],growth [5],growth [6],growth [7],growth [8],growth [9],growth [10]
COc1ccc(-c2cnc(-c3ccc(Cl)cc3)[nH]2)cc1OC,100%,97.6%,72.8%,96%,102%,81.3%,97.4%,94.6%,110%,104%
CCNCCNc1cc(-c2ccc(Cl)c(Cl)c2)c(C#N)c2nc3ccccc3n12,-84% (active),-87.3% (active),-88.4% (active),-74.2% (active),-95.5% (active),-83% (active),-93.5% (active),-74.2% (active),-93.4% (active),-81% (active)
COc1cc2nccc(Oc3ccc(NC(=O)Nc4cc(C)on4)c(Cl)c3)c2cc1OC,18.3%,-9.07% (active),-6.16% (active),32.8%,28.2%,21.1%,-19.7% (active),11.5%,-2.96% (active),23.2%
COc1ccc(Cc2cc(-c3ccccc3C)n[nH]c2=O)cc1,107%,98.1%,72.7%,87.1%,100%,81.7%,99.2%,94.8%,109%,106%
O=C(Cc1ccc(/C=C/C(=O)c2ncc[nH]2)cc1)Nc1ccc(S(F)(F)(F)(F)F)cc1,34.2%,-25.7% (active),72.8%,75.9%,37%,58.9%,98.4%,86.7%,-59% (active),100%
c1ccc2c(c1)CCN(NCCN1CCCC1)C2,105%,101%,70.9%,107%,94.3%,64.6%,104%,98.6%,90.1%,109%
S=C(NCc1ccc2c(c1)OCO2)N1CCN(c2ncnc3c2oc2ccccc23)CC1,37.1%,28.9%,37.6%,49.1%,41.3%,27.3%,-46% (active),31%,44.6%,52.9%
COCc1c(-c2ccc(NC(=O)Nc3cc(C(F)(F)F)ccc3F)c(F)c2)c2c(N)ncnn2c1CN1CCOCC1,-21% (active),-26.8% (active),-95.8% (active),-14.9% (active),-35.5% (active),-25.4% (active),-78.9% (active),-38.8% (active),-81.7% (active),-6.65% (active)
Cc1[nH]c(/C=C2\C(=O)Nc3ccc(F)cc32)c(C)c1C(=O)NC[C@H](O)CN1CCOCC1,19.1%,9.81% (active),35.2%,96.7%,60.5%,36.2%,21.4%,29.9%,9.27% (active),17.7%
COc1cnc2c(c1)C(=O)c1c-2n(CCCN2CCC(N)CC2)c(=O)c2cc([N+](=O)[O-])ccc12,49%,36.5%,60.9%,39.8%,39.4%,40.7%,72.4%,49.8%,21.2%,116%
COc1cc2c(cc1OCCCCCN1CCN(c3ncnc4ccccc34)CC1)N=CC1CCCN1C2=O (stereo not given),0.198% (active),8.89% (active),-50.2% (active),12.6%,2.18% (active),-38.6% (active),-80.6% (active),-90.4% (active),-49.2% (active),-14.6% (active)
CCCCCCCC(=O)SCC/C=C/[C@@H]1CC(=O)NCc2cccc(n2)C2=N[C@@](C)(CS2)C(=O)N[C@@H](C(C)C)C(=O)O1,2.94% (active),0.997% (active),31.3%,14.3%,-32.1% (active),11.5%,-93.9% (active),-64.1% (active),-94.3% (active),1.51% (active)
NS(=O)(=O)c1ccc(CCN2C(=O)/C(=C\c3ccc(Cl)cc3)C=C2c2ccc3ccccc3c2)cc1,94.9%,87.9%,78.1%,92.5%,85.5%,75.8%,94.8%,71.8%,96.1%,103%
COc1cc2c(cc1OCCCCN1CCN(CC(=O)Nc3ccc(Cl)cc3C(=O)c3ccccc3Cl)CC1)N=CC1CCCN1C2=O (stereo not given),-65.6% (active),-61.4% (active),-84.7% (active),-57.3% (active),-88.4% (active),-98.6% (active),-92.6% (active),-85.1% (active),-84.4% (active),-86% (active)
O=C(NC1CCNCC1)c1[nH]ncc1NC(=O)c1c(Cl)cccc1Cl,72.7%,-26.7% (active),-40.7% (active),12.5%,4.47% (active),5.97% (active),-12.8% (active),-41.9% (active),8.93% (active),-14.5% (active)
O=C(CNc1nc(-c2ccc(Cl)cc2)cs1)Nc1ccc(-c2nc3ccccc3s2)cc1,110%,108%,77.8%,98.2%,91.6%,90.7%,87.7%,91.9%,95.6%,111%
CN1CCN(CCOc2cc(OC3CCOCC3)c3c(Nc4c(Cl)ccc5c4OCO5)ncnc3c2)CC1,54.6%,7.45% (active),-17.7% (active),54.6%,67.3%,71%,87.4%,99.6%,15.5%,104%
CCCC(=O)OCC1OC(n2cnc3c(=S)nc[nH]c32)C(OC(=O)CCC)C1OC(=O)CCC (stereo not given),56.4%,35.9%,52.9%,74.4%,87.6%,59.7%,38.6%,13.7%,11.7%,98.2%
Cc1ccc(F)c(NC(=O)Nc2ccc(-c3cccc4[nH]nc(N)c34)cc2)c1,7.06% (active),2.74% (active),29.8%,27.2%,12.9%,30.8%,34.6%,37.1%,-8.35% (active),36.1%
Cc1c(Cn2c(C)nc3c(C(=O)O)cc(N4CCOCC4)cc32)cccc1C(F)(F)F,44.5%,69.5%,61.3%,118%,104%,68.2%,104%,65.5%,101%,80.9%
NC1(c2ccc(-c3nc4ccn5c(=O)[nH]nc5c4cc3-c3ccccc3)cc2)CCC1,15.2%,-7.85% (active),-8.24% (active),18.1%,-3.88% (active),21.3%,-85.7% (active),47.5%,-57.6% (active),-66.7% (active)
CCN(CC)C(=O)C[N+](C)(C)CCOC(c1ccccc1)c1ccccc1,101%,105%,75.4%,106%,110%,100%,103%,106%,97.7%,105%
CCN1CCN(Cc2ccc(-c3cc4c(N[C@H](C)c5ccccc5)ncnc4[nH]3)cc2)CC1,50.1%,4.82% (active),75.1%,46.2%,56.8%,41.3%,59.8%,7.59% (active),13.5%,16.7%
CS(=O)(=O)N1CCN(Cc2cc3nc(-c4cccc5[nH]ncc45)nc(N4CCOCC4)c3s2)CC1,19.3%,11.4%,-25.6% (active),34.9%,34%,18.2%,33.5%,-14.2% (active),15.5%,10.6%
Clc1ccc(Nc2nccc(Nc3ccc4[nH]ncc4c3)n2)cc1,40.5%,16.6%,67.6%,78.1%,58.8%,24.9%,25.9%,33.5%,44.9%,80%
COc1ccc(F)c(F)c1C(=O)c1cnc(NC2CCN(S(C)(=O)=O)CC2)nc1N,3.08% (active),-25.5% (active),-66.1% (active),12.6%,0.678% (active),0.205% (active),-42.1% (active),-44.5% (active),6.39% (active),-35.3% (active)
CCN(CC)CCCC(C)Nc1cc(-c2ccc(C(F)(F)F)cc2)c(C#N)c2nc3ccccc3n12 (stereo not given),3.48% (active),-2.76% (active),-56.1% (active),34.9%,3.09% (active),22.1%,-89.9% (active),-67.3% (active),-80.6% (active),-64.7% (active)
